About 300 (9.4%) of roughly 3,200 compounds showed activity. For the sample, actives were picked, then their nearest neighbours and some compounds at random.
Tested on: A673/TR/shEF
Assay: cell viability (LOESS-normalised, relative to median of negative controls) (log2 ratio); higher = more viable cells (less compound effect), active = hit call of the paper (over 3 MAD below the median)
Conditions: treatment time: 72 h
In short: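 A673/TR/shEF Ewing sarcoma cells (1,500 per well, 384-well plates) were grown with or without doxycycline to induce EWS-FLI1 shRNA knockdown, starting 24 h before compounds. Library compounds at two or more concentrations, with DMSO controls, were added for three days. Cell viability was read by CellTiter-Glo luminescence on an Envision reader, then LOESS-corrected per plate, divided by the median of negative controls and log2-transformed. Hits were wells at least three median absolute deviations from the median of all screened wells.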

[1] = 0.25 µM, library screen: screen1, EWS-FLI1 expression: high (no doxycycline)
[2] = 0.25 µM, library screen: screen1, EWS-FLI1 expression: low (doxycycline-induced shRNA knockdown)
[3] = 2.5 µM, library screen: screen1, EWS-FLI1 expression: high (no doxycycline)
[4] = 2.5 µM, library screen: screen1, EWS-FLI1 expression: low (doxycycline-induced shRNA knockdown)
[5] = 0.25 µM, library screen: screen2, EWS-FLI1 expression: high (no doxycycline)
[6] = 0.25 µM, library screen: screen2, EWS-FLI1 expression: low (doxycycline-induced shRNA knockdown)
[7] = 2.5 µM, library screen: screen2, EWS-FLI1 expression: high (no doxycycline)
[8] = 2.5 µM, library screen: screen2, EWS-FLI1 expression: low (doxycycline-induced shRNA knockdown)
[9] = 0.103 µM, library screen: screen3, EWS-FLI1 expression: high (no doxycycline)
[10] = 0.103 µM, library screen: screen3, EWS-FLI1 expression: low (doxycycline-induced shRNA knockdown)
[11] = 0.308 µM, library screen: screen3, EWS-FLI1 expression: high (no doxycycline)
[12] = 0.308 µM, library screen: screen3, EWS-FLI1 expression: low (doxycycline-induced shRNA knockdown)
[13] = 0.926 µM, library screen: screen3, EWS-FLI1 expression: high (no doxycycline)
[14] = 0.926 µM, library screen: screen3, EWS-FLI1 expression: low (doxycycline-induced shRNA knockdown)
[15] = 2.8 µM, library screen: screen3, EWS-FLI1 expression: high (no doxycycline)
[16] = 2.8 µM, library screen: screen3, EWS-FLI1 expression: low (doxycycline-induced shRNA knockdown)
[17] = 8.3 µM, library screen: screen3, EWS-FLI1 expression: high (no doxycycline)
[18] = 8.3 µM, library screen: screen3, EWS-FLI1 expression: low (doxycycline-induced shRNA knockdown)
[19] = 25 µM, library screen: screen3, EWS-FLI1 expression: high (no doxycycline)
[20] = 25 µM, library screen: screen3, EWS-FLI1 expression: low (doxycycline-induced shRNA knockdown)

Measured: cell viability (log2)

O=C(NC(=S)Nc1ncc(Br)cc1Br)c1cccs1
inactive: [1] 0.112 | [2] -0.086 | [3] 0.132 | [4] 0.0575

COc1c(Cl)ccc(Cl)c1C(=O)O
inactive: [1] 0.0938 | [2] 0.128 | [3] 0.0992 | [4] 0.17

CC(=O)O[C@H]1CC[C@]2(C)C3=CC(=O)[C@@]4(C)C(C[C@@H]5OC6(OCC(C)CC6Br)[C@@H](C)[C@@H]54)C3CC[C@H]2C1 (some centres undefined)
inactive: [1] 0.0329 | [2] 0.0911 | [3] 0.172 | [4] 0.139

CC(C)(C)OC(=O)C(C)(N)c1ccc(Cl)cc1 (centres undefined)
inactive: [5] 0.157 | [6] 0.0841 | [7] 0.151 | [8] 0.141

C#Cc1cccc(Nc2ncnc3cc(OCCOC)c(OCCO)cc23)c1
inactive: [9] -0.021 | [10] 0.0228 | [11] -0.00557 | [12] 0.0307 | [13] -0.00846 | [14] 0.063 | [15] 0.0648 | [16] 0.0201 | [17] -0.0295 | [18] 0.0604 | [19] -0.0784 | [20] -0.0862

CCN(CCO)CCCOc1ccc2c(Nc3cc(CC(=O)Nc4cccc(F)c4)[nH]n3)ncnc2c1
active: [9] -0.49 | [11] -0.395 | [13] -0.452 | [15] -0.473 | [16] -0.112 | [17] -0.446 | [19] -0.681
inactive: [10] -0.0648 | [12] -0.00388 | [14] -0.0458 | [18] -0.0257 | [20] -0.0482

O=C(CSc1nc2ccccc2[nH]1)c1ccc(OC(F)F)cc1
inactive: [1] 0.0646 | [2] 0.0338 | [3] 0.169 | [4] -0.104

CN1CCN(CC(=O)N2c3ccccc3Sc3ccccc32)CC1
inactive: [1] 0.172 | [2] 0.134 | [3] 0.173 | [4] 0.343

CNC(=O)c1c(F)cccc1Nc1nc(Nc2cc3c(cc2OC)CCN3C(=O)CN(C)C)nc2[nH]ccc12
inactive: [9] -0.00474 | [10] 0.0229 | [12] -0.0133 | [14] -0.047
active: [11] -0.215 | [13] -0.468 | [15] -0.729 | [16] -0.119 | [17] -0.785 | [18] -0.103 | [19] -1.04 | [20] -0.185

CCOC(=O)C1=C(C)N=C2SC(C)C(=O)N2C1c1ccc(OC)cc1 (centres undefined)
inactive: [1] 0.148 | [2] 0.0319 | [3] 0.107 | [4] 0.0438

NC(C(=O)O)c1cccc(O)c1 (centres undefined)
inactive: [5] 0.144 | [6] 0.0441 | [7] 0.145 | [8] 0.0975

C[C@@H]1CC[C@@]23CCC4(C)[C@@](C=CC5[C@@]6(C)CC[C@H](O)C(C)(C)C6CC[C@]54C)(OC2=O)C3[C@H]1C (some centres undefined)
inactive: [1] 0.00363 | [2] -0.0167 | [3] 0.0828 | [4] -0.0285

COCCOC(=O)C1=C(C)NC(=S)NC1c1ccccc1 (centres undefined)
inactive: [1] 0.0342 | [2] 0.00808 | [3] 0.0869 | [4] 0.0951

C=C(C)C1Cc2c(cc3oc(CO)cc(=O)c3c2O)O1 (centres undefined)
inactive: [1] 0.0482 | [2] -0.012 | [3] 0.067 | [4] 0.013

CC[C@@]1(O)C(=O)OCc2c1cc1n(c2=O)Cc2cc3cc(O)ccc3nc2-1
active: [1] -1.78 | [2] -0.267 | [3] -4.23 | [4] -1.06

CCc1c2c(nc3ccc(OC(=O)N4CCC(N5CCCCC5)CC4)cc13)-c1cc3c(c(=O)n1C2)COC(=O)[C@]3(O)CC
active: [13] -0.241 | [15] -1.31 | [16] -0.173 | [17] -1.95 | [18] -0.414 | [19] -2.57 | [20] -0.647
inactive: [9] 0.00275 | [10] 0.0626 | [11] -0.0633 | [12] 0.00509 | [14] 0.026

CC[C@@]1(O)C(=O)OCc2c1cc1n(c2=O)Cc2cc3c(CN(C)C)c(O)ccc3nc2-1
inactive: [10] -0.0171
active: [9] -0.373 | [11] -1.79 | [12] -0.321 | [13] -2.4 | [14] -0.459 | [15] -3.72 | [16] -0.844 | [17] -4.21 | [18] -1.11 | [19] -4.26 | [20] -1.44

C=CC(C)(O)CC/C=C(\C)CCC=C(C)C (centres undefined)
inactive: [1] 0.0873 | [2] 0.0984 | [3] 0.22 | [4] 0.113

COc1cc(OC)c(C2NC(=S)NC(C)=C2C(=O)Nc2ccccc2Cl)cc1OC (centres undefined)
inactive: [1] 0.0713 | [2] 0.0952 | [3] 0.0303 | [4] 0.0128

CC(C)C[C@H](NC(=O)OCC1c2ccccc2-c2ccccc21)C(=O)O
inactive: [1] 0.0635 | [2] 0.0579 | [3] 0.116 | [4] -0.00318

CC(C)CCCC(C)C1CCC2C3CCC4CC(=O)CCC4(C)C3CCC12C (centres undefined)
inactive: [1] 0.027 | [2] 0.0292 | [3] 0.169 | [4] 0.017

C/C1=C\CC/C(C)=C/CC(C)(C)/C=C/C1
inactive: [1] 0.0853 | [2] 0.0875 | [3] 0.112 | [4] 0.0862

Cc1ccc(C(C)C)cc2c(C)ccc1-2
inactive: [1] 0.0556 | [2] -0.0467 | [3] 0.0686 | [4] 0.0228

C=C1CCC2C(CC2(C)C)C(=C)CCC1=NO (centres undefined)
inactive: [1] 0.105 | [2] 0.00367 | [3] 0.133 | [4] 0.0769

CC(C)=CCc1c(O)cc(C)oc1=O
inactive: [1] 0.0912 | [2] -0.0147 | [3] 0.109 | [4] -0.0401

O=c1[nH]cc(F)c(=O)[nH]1
active: 25 µM, library screen: screen2, EWS-FLI1 expression: high (no doxycycline) -0.375
inactive: 0.025 µM, library screen: screen2, EWS-FLI1 expression: high (no doxycycline) 0.207 | 0.025 µM, library screen: screen2, EWS-FLI1 expression: low (doxycycline-induced shRNA knockdown) 0.0564 | [9] 0.0782 | [10] 0.0161 | [1] 0.0591 | [2] -0.00519 | [5] 0.172 | [6] 0.0764 | [11] 0.113 | [12] 0.0726 | [13] 0.13 | [14] 0.0535 | [3] 0.0991 | [4] 0.0157 | [7] 0.104 | [8] 0.00707 | [15] 0.139 | [16] 0.018 | [17] 0.0774 | [18] 0.0748 | 25 µM, library screen: screen2, EWS-FLI1 expression: low (doxycycline-induced shRNA knockdown) -0.051 | [19] -0.0664 | [20] -0.00616

— the supplement of paper PMC6089552
